# Sampled rows, rich in hits. Any-hit rate of the full collection: about 2.8%.
# WRN inhibitor – inhibitors of human WRN helicase | Q14191 | Potency, µM (doses to about 114 µM), without a hit: top-dose activity change, negative = inhibition, actives largely listed as inhibitors | actives 0.46% (n = 360,000) | WRN helicase unwinding, fluorescent forked duplex, kinetic; also: potency is read from the fitted curve at half-maximal effect; % is scaled to controls: 0 for no effect and ±100 for the full control effect; nearly all actives have a fitted effect of over 55% in size
#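 Screening of the MLSMR collection measured strand separation of a quenched forked DNA duplex (100 nM) by 20 nM WRN with 2 mM ATP, all final. Compounds were preincubated with enzyme 15 min at room temperature.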
# POLI inh – blocks human DNA polymerase iota activity | Q9UNA4 | Pol iota fluorescent replication assay, 10 min | Potency, µM (titrated, usually from 115 µM), for the others: at the highest dose activity, negative = inhibition, hits mostly inhibitors | actives 1% (n = 390,000) | AID 588590; also: potency is read from the fitted curve at half-maximal effect
#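 Fluorescent replication assay read twice, at 0 min and 10 min after adding 50 nM (final) substrate. Enzyme (10 nM) and compounds were first incubated 15 min at room temperature; enzyme-free buffer wells were negative controls.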
# Pol beta inh – blocks human DNA polymerase beta activity | AID 485314 | P06746 | Potency, µM (titrated, usually from 114 µM), for the others: at the highest dose activity change, negative = inhibition, most hits filed as inhibitors | Pol beta primer extension/strand displacement, fluorescence kinetic | actives 1.3% (n = 340,000); also: potency is read from the fitted curve at half-maximal effect; % is scaled to controls: 0 for no effect and ±100 for the full control effect
#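 10 nM enzyme + cpd, 15 min RT; start with substrate 50 nM final; read 0 min and after 10 min RT. Corrected, normalized data; 4-parameter Hill curve fit.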
# PI5P4K alpha inh – blocks human PI5P4K alpha kinase activity; P48426; max response, %; PI5P4Kalpha enzyme, ADP-Glo luminescence, 60 min; stronger effect = lower value; AID 652105; actives 1.2% (n = 330,000); active = max response of -50% or lower; inconclusive = between -30% and -50%; inactive = -30% or higher; also: value at the top dose of about 77 µM; % is scaled to controls: 0 for no effect and ±100 for the full control effect
#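 qHTS, 1536-well: enzyme/substrate mix, compound by pin tool, 5 microM ATP final; RT 60 min; ADP-Glo reagents 1 (45 min) then 2 (30 min); luminescence.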
# Pol eta inh – inhibitors of human DNA polymerase eta. recombinant Pol eta, fluorescent DNA replication assay. Q9Y253. actives 1.2% (n = 390,000). Potency, µM (doses to about 114 µM), for inactives: top-dose activity change, negative = inhibition, most hits filed as inhibitors; also: potency is read from the fitted curve at half-maximal effect; % is scaled to controls: 0 for no effect and ±100 for the full control effect
#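 Pol eta at 10 nM preincubated with compounds 15 min at room temperature; reaction started with fluorescent substrate (50 nM final) and read kinetically at 0 and 10 min.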
# Pol kappa inh – DNA polymerase kappa (human) inhibition; Q9UBT6; purified Pol kappa, fluorescent DNA synthesis assay, 10 min; Potency, µM (highest dose often 107 µM), inactives show at the highest dose activity, negative = inhibition, hits mostly inhibitors; actives 0.53% (n = 400,000); also: potency is read from the fitted curve at half-maximal effect; % is scaled to controls: 0 for no effect and ±100 for the full control effect
# Target sequence (Q9UBT6 whole entry, looked up): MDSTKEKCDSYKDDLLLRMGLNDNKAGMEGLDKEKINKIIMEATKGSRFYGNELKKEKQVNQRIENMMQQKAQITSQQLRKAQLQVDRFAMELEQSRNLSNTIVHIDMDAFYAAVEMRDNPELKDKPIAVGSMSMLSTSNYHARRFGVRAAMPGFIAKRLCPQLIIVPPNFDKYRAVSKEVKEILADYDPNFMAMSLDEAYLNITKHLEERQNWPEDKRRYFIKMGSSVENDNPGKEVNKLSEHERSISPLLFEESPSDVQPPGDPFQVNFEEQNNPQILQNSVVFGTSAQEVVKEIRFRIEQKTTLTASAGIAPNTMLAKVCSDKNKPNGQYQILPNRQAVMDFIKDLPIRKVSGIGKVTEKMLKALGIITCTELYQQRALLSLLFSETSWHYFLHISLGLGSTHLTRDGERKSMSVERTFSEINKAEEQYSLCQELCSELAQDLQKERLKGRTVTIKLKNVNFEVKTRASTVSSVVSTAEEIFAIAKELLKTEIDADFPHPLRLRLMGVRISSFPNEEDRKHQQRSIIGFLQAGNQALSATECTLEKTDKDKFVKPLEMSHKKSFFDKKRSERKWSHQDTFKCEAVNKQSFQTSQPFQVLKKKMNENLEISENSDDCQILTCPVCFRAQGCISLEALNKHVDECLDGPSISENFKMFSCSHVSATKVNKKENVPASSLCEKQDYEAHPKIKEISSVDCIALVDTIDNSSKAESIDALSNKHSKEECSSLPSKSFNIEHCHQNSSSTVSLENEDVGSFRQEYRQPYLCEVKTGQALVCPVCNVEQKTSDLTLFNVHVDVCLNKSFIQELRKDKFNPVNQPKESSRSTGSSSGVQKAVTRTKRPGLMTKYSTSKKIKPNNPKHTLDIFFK
#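 Inhibition of 10 nM Pol kappa is measured by a fluorescent read-out at 0 and 10 min following addition of 50 nM substrate (final), with a 15-min room-temperature compound preincubation.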
# * = called active by the depositor; ? = inconclusive; / = no result given; [ ] = remark or other dose. Unless noted, calls follow the shape of the dose curve; as a rule, active = well fitted curve in the direction sought with a large enough effect; inconclusive = small, poorly fitted or top-dose-only effect, or another doubt; inactive = no such curve, though single readings can be large; an effect the other way counts as inactive or inconclusive.
SMILES,WRN inhibitor,POLI inh,Pol beta inh,PI5P4K alpha inh,Pol eta inh,Pol kappa inh
CCOC(=O)c1[nH]c(C)c(CCC(=O)N2CCN(c3ccc(OC)cc3)CC2)c1C,/,-8.7%,2.0%,/,-7.0%,-7.3%[60.1 µM]
CN1CCOc2cc(S(=O)(=O)N3CCN(c4nc(-c5cccs5)nc5ccccc45)CC3)ccc21,/,10.6%,/,/,/,-19.6%
O=C(/C=C/c1ccc(Br)o1)NC(c1ccccc1)c1ccccc1,-11.7%,?,3.2%,-1.1,-22.3%,-6.7%
CCCCn1c(NC(=O)c2ccccc2Cl)c(C#N)c2nc3ccccc3nc21,-34.9%,3.55µM*,0.5%,-4.4,20µM*,-10.5%
NS(=O)(=O)c1ccc(N=Nc2c(O)ccc3ccccc23)cc1,-9.6%,33.8%,10.7%,-26.8,?,-3.0%
Cc1cc(C)cc(OCC(=O)Nc2ccc(-n3cnnn3)cc2)c1,-5.6%,31.6µM*,/,1.1,-11.9%,2.2%
CC(C)CCNC(=O)C1CCCN(S(=O)(=O)c2ccc3c(c2)CC(C)N3C(=O)C2CC2)C1 (stereo unspecified),3.3%,-10.4%,-5.2%,3.2,-16.6%,15.6%
CCN(c1ccccc1)S(=O)(=O)c1cc(C(=O)OC(C)C(=O)Nc2ccc3c(c2)OCCO3)ccc1C (stereo unspecified),-9.6%[11.6 µM],?,10µM*,-27.4,?,?
COc1cccc(C(=O)Nc2cc(C(=O)NCCc3ccccc3)ccc2Cl)c1,2.1%,4.5%,-1.3%,/,-7.0%,-4.2%[60.1 µM]
O=C(Cn1ncc2c3ccccc3n(Cc3ccc(F)cc3)c2c1=O)NC1CCCCCC1,/,4.7%,41.4%,/,-12.4%,-8.9%
COc1cccc(-c2cnc3c(NC=O)cc(-c4cccc(NC(C)=O)c4)cn23)c1,-7.7%[57.1 µM],/,/,-77.0*,/,/
C=C(C)COc1ccc(C2NC(=O)c3ccccc3O2)cc1OCC (stereo unspecified),-18.6%,179.1%,13.7%,8.0,-19.7%,-6.4%
Cc1ccc(/C=N/NC(=O)CNC(=O)c2ccc(S(=O)(=O)N3CCCC3)cc2)o1,10.2%,10.9%,21.7%,-2.2,-17.4%,11.5%
O=C(NCc1ccccc1)C(c1cccc2ccccc12)n1c(=O)c(-c2ccco2)nc2ccccc21 (stereo unspecified),-1.2%,/,/,?,/,/
CCn1c(C)c(C2=CCN(S(=O)(=O)c3ccccc3)CC2)c2ccccc21,-13.1%,-4.6%,-11.0%,15.8,-21.4%,-11.9%
Clc1ccc(C2=C3CCCCn4c(-c5ccccc5)c[n+](c43)C2)cc1,4.8%,10.7%,?,?,?,-11.3%
COc1ccc(CCCc2nnc(SCC(=O)Nc3ccc(C)cc3)o2)cc1C,/,-17.3%,-2.2%,/,-11.0%,-9.8%[60.1 µM]
Cc1cc(=O)n(C2CCS(=O)(=O)C2)[nH]1 (stereo unspecified),-3.7%[57.1 µM],4.47µM*,-6.1%,0.9,-8.4%,-13.7%
O=c1c2c(-c3ccc(Cl)cc3)csc2ncn1/N=C/c1cccc([N+](=O)[O-])c1O,-10.0%,6.3%,0.5%,-70.7*,0.5%,-8.1%
CCOC(=O)c1ccc(S(=O)(=O)N2CCN(Cc3cc4c(cc3O)OCO4)CC2)cc1,0.2%,-4.6%,/,4.1,-16.4%,-14.7%
Cc1cc(O)c(C(=O)/C=C/c2ccccc2Br)c(=O)o1,-13.6%[57.1 µM],?,-8.3%,-69.7*,-26.1%,-37.9%
O=C(Nc1ccc2c(c1)CCC2)C1COc2ccccc2O1 (stereo unspecified),-7.8%,?,17.8µM*,/,-6.3%,-7.3%
COc1cc(/C=C2\SC(=O)N(CC(=O)Nc3ccccc3F)C2=O)cc(Cl)c1O,-8.2%[57.1 µM],?,?,?,50.1µM*,?
CCN1C/C(=C/c2ccc(N3CCOCC3)cc2)C(=O)/C(=C/c2ccc(N3CCOCC3)cc2)C1,79.4µM*,79.4µM*,?,-0.9,?,?
CCC(=O)N1CCc2cc(Br)cc(S(=O)(=O)N3CCCC(C(=O)N(C)c4ccc(Br)cc4)C3)c21 (stereo unspecified),/,17.2%,-0.3%,/,-15.4%,-22.6%
COc1cc([N+](=O)[O-])cc(/C=N/NC(=O)C(C)Nc2cccc3ccccc23)c1O (stereo unspecified),-24.9%[57.1 µM],27.0%,-0.2%,-50.3*,?,-4.1%
COc1cc(C=NNC(=O)c2ccc(NS(=O)(=O)c3cccs3)cc2)cc(Br)c1O,-28.3%,?,/,-82.3*,?,-23.7%

# Compound activity as filed in PubChem.
